# About 83,000 compounds went through this panel and 20% of them were active in at least one assay; those are over-represented in the sample as a whole.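 48-hour exposure, single concentration, 96-well plates; percent growth endpoint where 0 means no net growth. Active: below 10.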 A number with no mark means an inactive call. Active and inactive are the calls of the source.
# Test system: SNB-75 CNS
# Experiment: NCI-60 one-dose screen, 48 h (100 = growth as untreated, 0 = no growth, -100 = all killed)
# Conditions: 10 µM unless noted
row,SMILES,growth
1,OCCCCc1nccc2c1[nH]c1ccccc12,80.5%
2,CCCn1nc(-c2ccccc2)c2c(-c3ccccc3)onc2c1=O,53%
3,Cc1cc(N(CCCNc2ccnc3cc(Cl)ccc23)Cc2ccccn2)nc(N2CCCC2)n1,75.4%
4,C=C(C)[C@@H]1CC[C@]2(CN)CC[C@]3(C)[C@H](CC[C@@H]4[C@@]5(C)CCC(N)[C@@](C)(CO)[C@@H]5CC[C@]43C)[C@@H]12 (some centres undefined),75.6%
5,COc1ccc(-n2ncn(CCCCCCn3cnn(-c4ccc(OC)cc4)c3=O)c2=O)cc1,79.8%
6,O=C(NC1CCOCC1)c1ccc2c(c1)CN(c1ncc(Cc3cccc(-n4cccn4)c3)s1)CC2,91.5%
7,C=C(CNCCc1ccc(O)cc1)[C@@H]1CC[C@]2(COC3CCCCO3)CC[C@]3(C)[C@H](CC[C@@H]4[C@@]5(C)CCC(NCCO)C(C)(C)[C@@H]5CC[C@]43C)[C@@H]12 (some centres undefined),-17.6% (active)
8,Cc1c(C(=O)O[C@H]2[C@@H]3[C@H](C)CC[C@H]3[C@]3(C)O[C@@]2(C2CCCCC2)C[C@H]3OC(=O)CO)ccc2ccccc12,82.6%
9,COc1ccc(Oc2nc(Nc3ccc(N4CCCCC4)nc3)ncc2NC(=O)c2cc(OC)cc(OC)c2)cc1,34.1%
10,O=C(Oc1ccc[nH]c1=O)c1cc([N+](=O)[O-])cc([N+](=O)[O-])c1,97.1%
11,Cc1cc(N2CCCCC2)nc(N(CCNc2ccnc3cc(Cl)ccc23)Cc2ccccn2)n1,80.3%
12,CCCCOc1ccc(NC(=O)n2nc(N=NN(C)C)c3ccc(Cl)cc32)cc1,89.1%
13,O=C1NN(C(=O)c2ccc(O)cc2)C(c2ccccc2)=N/C1=C\c1cn(-c2ccccc2)nc1-c1ccccc1,77.4%
14,COC(=O)/C(=C\c1ccc(OC)cc1)C(=O)N1c2ccccc2Sc2ccccc21,2.37% (active)
15,COc1ccc(Oc2nc(Nc3ccc(N4CCOCC4)nc3)ncc2NC(=O)c2cc(OC)cc(OC)c2)cc1,70.6%
16,NC(=O)c1c(NC(=O)c2ccc(C(F)(F)F)cc2Cl)sc2c1CCC(=O)C2,-81.9% (active)
17,O=C(NCCOCCOCCOCCNC(=O)c1cc2c(o1)C(=O)c1ccccc1C2=O)NC12CC3CC(CC(C3)C1)C2,-99.6% (active)
18,COC(=O)c1ccc(CSc2nnc(-c3ccncc3)o2)cc1,81.9%
19,CCCc1nc2ccccn2c1Nc1ccc(C(=O)NO)cc1,82.2%
20,Fc1ccc(Nc2ccc3cc(OCCCN4CCOCC4)ccc3n2)cc1F,48.6%

row,SMILES,growth
1,C=C1c2c(C)nn(-c3ccc(S(N)(=O)=O)cc3)c2N(C)C23CC1C1(C)c4c(C)nn(-c5ccc(S(N)(=O)=O)cc5)c4N(C)C(C)(CC12)C3 (centres undefined),76%
2,C=C1c2c(C)nn(-c3ccc(NC(C)=O)cc3)c2N(C)C23CC1C1(C)c4c(C)nn(-c5ccc(NC(C)=O)cc5)c4N(C)C(C)(CC12)C3 (centres undefined),99%
3,C[C@@H]1CC[C@@H]2[C@@H]1[C@H](OC(=O)c1ccc3ccccc3c1)[C@]1(C3CCCCC3)C[C@@H](OC(=O)CO)[C@@]2(C)O1,64.9%
4,CC(C)(C)c1ccc(C(=O)Nc2sc3c(c2C(N)=O)CCC(=O)C3)cc1,-49.3% (active)
5,N=c1ccn2c(n1)OC1C(O)C(CO)OC12 (centres undefined),11.4%
6,NC(=Nc1ccc(N)cc1)C(N)=Nc1ccc(N)cc1,91.8%
7,COc1ccc(/C=C(\C#N)n2nnc3cc(F)c(F)cc32)c(OC)c1OC,82%
8,C=C1c2c(C)nn(-c3ccc(O)cc3)c2N(C)C23C[C@@H]1C1(C)c4c(C)nn(-c5ccc(O)cc5)c4N(C)C(C)(C[C@H]12)C3 (some centres undefined),64.2%
9,CSc1ccc(Cl)c(C(=O)Nc2sccc2C(N)=O)c1,105%
10,C=C1c2c(C)nn(-c3ccc(N)cc3)c2N(C)C23CC1C1(C)c4c(C)nn(-c5ccc(N)cc5)c4N(C)C(C)(CC12)C3 (centres undefined),109%
11,CC(=O)Nc1ccc2c(c1)Cc1c(F)cccc1-2,73.7%
12,C=C(C)[C@@H]1CC[C@]2(CNCCO)CC[C@]3(C)[C@H](CC[C@@H]4[C@@]5(C)CCC(N)[C@@](C)(CO)[C@@H]5CC[C@]43C)[C@@H]12 (some centres undefined),73.5%
13,Cc1cnc(Nc2ccc(OCCN3CCCC3)cc2)nc1NCc1ccco1,33.3%
14,Cc1cc(N(CCCNc2ccnc3cc(Cl)ccc23)Cc2ccccn2)nc(N2CCOCC2)n1,69.2%
15,C=C(CNCCc1ccc(O)cc1)[C@@H]1CC[C@]2(COC3CCCCO3)CC[C@]3(C)[C@H](CC[C@@H]4[C@@]5(C)CCC(N)C(C)(C)[C@@H]5CC[C@]43C)[C@@H]12 (some centres undefined),-88% (active)
16,Clc1ccc2c(NCCCN3CCN(c4nc(-n5ccnc5)nc5ccccc45)CC3)ccnc2c1,100%
17,Cn1c(NCCc2ccc(O)c(O)c2)nc2c1c(=O)n(Cc1ccc(Cl)cc1)c(=O)n2C,57.1%
18,CCN(CC)N=Nc1nn(C(=O)Nc2ccc(Cc3ccccc3)cc2)c2ccc(Cl)cc12,88.8%
19,COC(=O)c1ccc2oc(NC(=O)c3ccc(N4CCOCC4)c([N+](=O)[O-])c3)nc2c1,79.7%

# From PubChem BioAssay (NCI)
